Results filed as inconclusive are left out. The source made the active and inactive calls. Calls come from the whole dose curve; as a rule, active = well fitted curve in the direction sought with a large enough effect; inconclusive = small, poorly fitted or top-dose-only effect, or another doubt; inactive = no such curve, though single readings can be large; an effect the other way counts as inactive or inconclusive.
Columns and labels:
[1] = biological target: Rap guanine nucleotide exchange factor 3 (Homo sapiens) (UniProt O95398); experiment: Confirmatory qHTS for agonist of cAMP-regulated guanine nucleotide exchange factor 3 (EPAC1) (AID 1645881);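 note: EPAC1 catalysed release of BODIPY-GDP from Rap1B seen as fluorescence loss; 100% = effect of cAMP agonist control; nearly all actives have a fitted effect of over 75% in size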
Chain of Rap guanine nucleotide exchange factor 3 (Homo sapiens) (O95398 whole entry, looked up): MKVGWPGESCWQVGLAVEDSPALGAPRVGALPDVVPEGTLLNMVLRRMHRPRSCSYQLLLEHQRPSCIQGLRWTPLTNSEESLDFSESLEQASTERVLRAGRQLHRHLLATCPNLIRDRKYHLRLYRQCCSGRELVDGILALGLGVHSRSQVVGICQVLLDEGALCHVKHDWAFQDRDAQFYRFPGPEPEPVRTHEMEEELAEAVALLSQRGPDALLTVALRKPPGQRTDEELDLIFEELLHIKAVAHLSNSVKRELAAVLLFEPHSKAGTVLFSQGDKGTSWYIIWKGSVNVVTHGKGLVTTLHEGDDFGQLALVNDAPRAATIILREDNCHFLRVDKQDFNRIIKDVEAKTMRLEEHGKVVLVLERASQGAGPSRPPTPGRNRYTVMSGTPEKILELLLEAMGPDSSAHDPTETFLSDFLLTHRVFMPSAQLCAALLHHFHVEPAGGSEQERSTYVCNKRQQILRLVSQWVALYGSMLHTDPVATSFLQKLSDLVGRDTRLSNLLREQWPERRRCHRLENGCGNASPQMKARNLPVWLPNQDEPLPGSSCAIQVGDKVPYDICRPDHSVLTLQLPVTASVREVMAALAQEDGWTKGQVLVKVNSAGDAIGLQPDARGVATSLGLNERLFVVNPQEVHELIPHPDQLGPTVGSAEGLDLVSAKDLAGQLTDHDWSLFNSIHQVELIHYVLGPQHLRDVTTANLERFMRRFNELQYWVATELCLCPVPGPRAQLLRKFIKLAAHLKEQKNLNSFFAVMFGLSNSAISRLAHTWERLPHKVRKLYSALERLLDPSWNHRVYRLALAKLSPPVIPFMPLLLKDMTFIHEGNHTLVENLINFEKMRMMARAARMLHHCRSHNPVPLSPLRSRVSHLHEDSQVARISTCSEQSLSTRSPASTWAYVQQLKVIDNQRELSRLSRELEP

[2] = biological target: Rap guanine nucleotide exchange factor 4 (Homo sapiens) (UniProt Q8WZA2); experiment: Confirmatory qHTS for agonist of cAMP-regulated guanine nucleotide exchange factor 4 (EPAC2) (AID 1645884);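 note: nucleotide exchange releases bodipy-GDP from Rap1 and this lowers its fluorescence; % is set by controls: 0 for no effect and ±100 for the full control effect; nearly all actives have a fitted effect of over 65% in size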
Chain of Rap guanine nucleotide exchange factor 4 (Homo sapiens) (Q8WZA2 whole entry, looked up): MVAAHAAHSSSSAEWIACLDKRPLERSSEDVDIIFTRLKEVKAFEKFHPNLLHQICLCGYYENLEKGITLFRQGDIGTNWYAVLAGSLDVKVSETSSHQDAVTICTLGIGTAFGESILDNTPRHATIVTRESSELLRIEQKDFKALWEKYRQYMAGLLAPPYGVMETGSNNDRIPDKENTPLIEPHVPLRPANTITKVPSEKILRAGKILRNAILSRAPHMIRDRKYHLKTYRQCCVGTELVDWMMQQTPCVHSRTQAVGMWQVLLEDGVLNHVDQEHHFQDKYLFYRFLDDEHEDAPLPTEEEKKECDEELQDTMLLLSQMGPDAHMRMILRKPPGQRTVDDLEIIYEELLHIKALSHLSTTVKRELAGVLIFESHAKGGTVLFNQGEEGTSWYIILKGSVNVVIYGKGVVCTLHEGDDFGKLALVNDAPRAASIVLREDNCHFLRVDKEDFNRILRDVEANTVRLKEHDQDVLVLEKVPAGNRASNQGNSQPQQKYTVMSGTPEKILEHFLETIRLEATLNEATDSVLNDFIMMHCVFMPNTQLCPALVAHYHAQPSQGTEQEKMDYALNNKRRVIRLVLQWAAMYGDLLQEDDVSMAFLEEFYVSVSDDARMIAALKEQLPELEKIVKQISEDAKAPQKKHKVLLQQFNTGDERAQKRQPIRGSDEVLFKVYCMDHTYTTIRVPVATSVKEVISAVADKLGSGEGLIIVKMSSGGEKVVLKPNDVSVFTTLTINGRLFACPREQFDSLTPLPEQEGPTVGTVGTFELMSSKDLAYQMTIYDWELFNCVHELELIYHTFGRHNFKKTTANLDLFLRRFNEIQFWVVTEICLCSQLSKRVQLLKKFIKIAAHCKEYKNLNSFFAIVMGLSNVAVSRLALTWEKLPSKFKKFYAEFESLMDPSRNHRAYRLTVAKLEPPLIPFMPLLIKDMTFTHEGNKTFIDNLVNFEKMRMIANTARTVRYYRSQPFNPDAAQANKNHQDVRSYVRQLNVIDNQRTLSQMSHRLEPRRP

[3] = biological target: Rap guanine nucleotide exchange factor 4 (Homo sapiens) (UniProt Q8WZA2); experiment: Confirmatory qHTS for antagonist of cAMP-regulated guanine nucleotide exchange factor 4 (EPAC2) (AID 1645885); note: nearly all actives have a fitted effect of over 25% in size; note: potency is the fitted concentration of half-maximal effect; for activity change, negative = inhibition: % is set by controls: 0 for no effect and ±100 for the full control effect
[4] = biological target: Rap guanine nucleotide exchange factor 3 (Homo sapiens) (UniProt O95398); experiment: Counterscreen qHTS for antagonist of cAMP-regulated guanine nucleotide exchange factor 3 (EPAC1) (AID 1645888);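 note: fluorescence loss as bound BODIPY-GDP is released from Rap1B; % of control where 0% means no effect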
In short: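 Rap1B–BODIPY-GDP (250 nM) with 50 uM GDP; compounds pin-transferred to 9.74 nM–152 uM final (activator) or from 7.32 nM upwards (inhibitor). Fluorescence Ex/Em 480/540 nm read at 5 and 30 min, then after adding cAMP or buffer, at room temperature.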

Oc1c(Br)cc(Br)cc1CNc1cccc2cccnc12
inactive: Potency [1] | Potency [2] | Potency [4]
active: Potency [3] 26.9 µM

CCOc1ccc(N2C(=O)C3Sc4[nH]c(=O)sc4C(/C=C/c4ccccc4)C3C2=O)cc1 (configuration not stated)
inactive: Potency [1] | activation [2] 4.64% [at 17.1 µM, percent relative to cAMP agonist control] | Potency [3] | activity change, negative = inhibition [4] 18.3% [at 30.8 µM]

CC(=O)c1ccc(OCc2nnn(CC(=O)NS(=O)(=O)c3ccc(C)cc3)c2-c2ccccc2)cc1
inactive: Potency [1] | activation [2] 1.38% [at 17.1 µM, percent relative to cAMP agonist control] | Potency [3] | activity change, negative = inhibition [4] -5.72% [at 30.8 µM]

O=C(O)c1ccn2c(C(=O)c3ccc(Cl)cc3)c(-c3ccccc3)cc2c1
inactive: Potency [1] | Potency [2] | Potency [3] | Potency [4]

CCOc1cccc(CNc2ccc(O)cc2)c1OCc1ccc(Cl)cc1
inactive: Potency [1] | Potency [2] | Potency [3] | Potency [4]

CC(C)=CCC[C@H](C)C[C@@H]1Cc2[nH][nH]c(=O)c2[C@@H](c2ccc(F)cc2)O1
inactive: Potency [1] | activation [2] 5.46% [at 17.1 µM, percent relative to cAMP agonist control] | Potency [3] | activity change, negative = inhibition [4] -22.9% [at 30.8 µM]

O=C(/C=C/c1ccco1)Nc1cccc2cccnc12
inactive: Potency [1] | activation [2] 3.39% [at 17.1 µM, percent relative to cAMP agonist control] | Potency [3] | activity change, negative = inhibition [4] 21.3% [at 30.8 µM]

Cc1ccc(-c2nc3ccc(Br)cn3c2Cc2ccccc2)cc1
inactive: Potency [1] | Potency [2] | Potency [3] | Potency [4]

CCOC(=O)c1ccc2ncc(C(=O)OCC)c(Nc3ccc(C)c(Br)c3)c2c1
inactive: Potency [1] | Potency [2] | outcome [3] inactive [at 12.7 µM] | Potency [4]

COc1ccc(Oc2cn[nH]c2-c2ccc(OC)cc2O)cc1
inactive: Potency [1] | activation [2] 9.65% [at 17.1 µM, percent relative to cAMP agonist control] | Potency [3] | activity change, negative = inhibition [4] -4.7% [at 30.8 µM]

O=C1CS(=O)(=O)N(Cc2cccc(F)c2)c2ccc(Br)cc21
inactive: Potency [1] | Potency [2] | Potency [3] | Potency [4]

Cc1ccc(/C=C(\C#N)C(=O)Nc2cccc3ncccc23)o1
inactive: Potency [1] | Potency [2] | Potency [3] | Potency [4]

O=C1C=C(NS(=O)(=O)c2ccccc2)C(=O)c2ccccc21
inactive: Potency [1] | Potency [2] | Potency [3] | Potency [4]
